Among the test systems are DU-145 prostate; K-562 leukemia; MALME-3M melanoma; MDA-MB-231 breast; RXF 393 renal; SF-268 CNS; SF-295 CNS; SF-539 CNS; UACC-257 melanoma; M14 melanoma; HCT-15 colon; HT29 colon; SNB-75 CNS; SNB-19 CNS; U251 CNS; PC-3 prostate; SK-MEL-5 melanoma; UACC-62 melanoma; LOX IMVI melanoma; SK-MEL-28 melanoma.
Test in all cases: NCI-60 one-dose screen, 48 h (100 = growth as untreated, 0 = no growth, -100 = all killed)
Holding throughout (conditions): 10 µM unless noted

This is part of a sample that, as a whole, favours compounds with a hit. Of some 83,000 tested, about 20% had one in any assay.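 The endpoint reported here, percent growth, reads 100 for growth as untreated, 0 for no net growth and -100 for all cells dead.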 A number with no mark means an inactive call. Active and inactive are the calls of the source. Rule for the calls: active = growth percent below 10; inactive = the rest.

Seven compounds from PubChem BioAssay (NCI) can be followed below.

In the case of `O=C(N/N=C1\SCC(=O)N1c1ccccc1)c1cc(-c2cc3ccccc3o2)nn1-c1ccccc1`, the growth in the assay on DU-145 prostate is 109%; in the assay with K-562 leukemia, 90.6%; in the assay on MALME-3M melanoma it was 94%; with MDA-MB-231 breast, 91.9%; in the assay on RXF 393 renal, 101%; in the assay on SF-268 CNS it was 103%. Besides, the growth with SF-295 CNS was 104%; in the assay with SF-539 CNS, 104%; with UACC-257 melanoma, 107%; in the assay with M14 melanoma it was 110%; with HCT-15 colon, 106%; in the assay with HT29 colon, 107%. In addition, the growth with SNB-75 CNS was 101%; in the assay with SNB-19 CNS, 104%; with U251 CNS it was 103%; with PC-3 prostate, 86.9%; in the assay with SK-MEL-5 melanoma, 101%; in the assay on UACC-62 melanoma, 134%. The growth in the assay on LOX IMVI melanoma is 107%; in the assay with SK-MEL-28 melanoma, 110%.

On to `O=C1CCC(c2c(O)cc(O)c3c(=O)c(O)c(-c4ccc(O)c(O)c4)oc23)N1` (stereo not given), for which the growth in the assay with DU-145 prostate was 105%; with K-562 leukemia, 96.1%; with MALME-3M melanoma, 89.6%; in the assay on MDA-MB-231 breast, 118%; in the assay with RXF 393 renal, 99.8%; in the assay with SF-268 CNS it was 96.4%. The growth in the assay on SF-295 CNS was 101%; in the assay on SF-539 CNS it was 103%; with UACC-257 melanoma, 86.1%; with M14 melanoma, 101%; with HCT-15 colon, 102%; in the assay on HT29 colon, 84%. Further, the growth in the assay with SNB-75 CNS is 99.2%; in the assay with SNB-19 CNS, 108%; in the assay with U251 CNS it was 101%; with PC-3 prostate, 93.3%; in the assay with SK-MEL-5 melanoma, 101%; in the assay on UACC-62 melanoma, 88.5%. Besides, the growth in the assay with LOX IMVI melanoma is 96.9%; in the assay with SK-MEL-28 melanoma, 102%.

As for `COc1cccc(-c2nc3sccn3c2-c2ccnc(NCCNC(=O)Nc3cccc(C(F)(F)F)c3)n2)c1`, the growth was 79.8% with DU-145 prostate; 39.9% in the assay on K-562 leukemia; 85.1% in the assay with MALME-3M melanoma; 43.7% in the assay on MDA-MB-231 breast; 6.3% (active) in the assay on RXF 393 renal; 62.3% in the assay with SF-268 CNS. Further, the growth with SF-295 CNS was 37.7%; in the assay with SF-539 CNS it was 77.9%; with UACC-257 melanoma, 69.5%; in the assay on M14 melanoma, 39.2%; in the assay with HCT-15 colon, 45.9%; in the assay with HT29 colon, 44.1%. Moreover, the growth is 71.8% in the assay on SNB-75 CNS; 74.8% with SNB-19 CNS; 58.1% with U251 CNS; 32.9% in the assay on PC-3 prostate; 51.5% with SK-MEL-5 melanoma; 50.5% with UACC-62 melanoma. Besides, the results for the growth in the assay on LOX IMVI melanoma and in the assay with SK-MEL-28 melanoma were 44.3% and 78.4%, respectively.

On to `CSc1nc(N)nc2c1ncn2C`, for which the growth with DU-145 prostate is 108%; with K-562 leukemia, 95%; with MALME-3M melanoma, 104%; in the assay on MDA-MB-231 breast it was 109%; in the assay on RXF 393 renal, 116%; with SF-268 CNS, 98.7%. Further, the growth is 108% with SF-295 CNS; 98.9% in the assay on SF-539 CNS; 104% in the assay with UACC-257 melanoma; 102% in the assay on M14 melanoma; 102% with HCT-15 colon; 87.1% in the assay on HT29 colon. Also, the growth was 96.4% with SNB-75 CNS; 110% in the assay on SNB-19 CNS; 95.4% in the assay on U251 CNS; 72.5% in the assay on PC-3 prostate; 100% in the assay on SK-MEL-5 melanoma; 102% in the assay on UACC-62 melanoma. Also, the growth with LOX IMVI melanoma is 92.6%; in the assay on SK-MEL-28 melanoma it was 109%.

As to `COc1ccc(/C=C/C(=O)c2ccc(Oc3ncnc4ccccc34)cc2)cc1OC`, the growth in the assay with DU-145 prostate is 61.9%; in the assay with K-562 leukemia, 9.19% (active); with MALME-3M melanoma it was 77.5%; in the assay with MDA-MB-231 breast it was 81.6%; in the assay with RXF 393 renal, 88.1%; in the assay with SF-268 CNS, 74.8%. Also, the growth with SF-295 CNS was 85.7%; in the assay with SF-539 CNS, 73.5%; in the assay with UACC-257 melanoma, 93.8%; in the assay with M14 melanoma, 64.3%; with HCT-15 colon, 24.3%; in the assay with HT29 colon it was 27.4%. Moreover, the growth was 74.8% in the assay on SNB-75 CNS; 64.9% with SNB-19 CNS; 50.9% in the assay on U251 CNS; 82.1% with PC-3 prostate; 72.5% with SK-MEL-5 melanoma; 76.9% with UACC-62 melanoma. For the same compound, the growth with LOX IMVI melanoma is 13.8%; with SK-MEL-28 melanoma, 104%.

With `COc1cc(NC(C)CCCN2C(=O)c3ccccc3C2=O)c2nccc(C)c2c1OC` (stereo not given), the growth with DU-145 prostate is 124%; with K-562 leukemia, 60.9%; in the assay with MALME-3M melanoma it was 81.2%; with MDA-MB-231 breast, 84.7%; with RXF 393 renal, 106%; in the assay with SF-268 CNS, 104%. Besides, the growth with SF-295 CNS is 119%; in the assay on SF-539 CNS, 119%; with UACC-257 melanoma it was 106%; in the assay with M14 melanoma, 135%; in the assay with HCT-15 colon it was 102%; in the assay on HT29 colon, 107%. Further, the growth was 102% in the assay on SNB-75 CNS; 109% in the assay with SNB-19 CNS; 101% in the assay on U251 CNS; 58.6% in the assay on PC-3 prostate; 69.5% in the assay with SK-MEL-5 melanoma; 84% with UACC-62 melanoma. Moreover, the growth in the assay with LOX IMVI melanoma was 82.8%; in the assay with SK-MEL-28 melanoma, 113%.

In the case of `COc1cc2ncn3c(=O)c4c5c(sc4nc3c2cc1OC)CCCCC5`, the growth in the assay with DU-145 prostate is 111%; with K-562 leukemia, 97.3%; in the assay with MALME-3M melanoma it was 93.7%; with MDA-MB-231 breast, 91.7%; with RXF 393 renal it was 105%; with SF-268 CNS it was 93.7%. For the same compound, the growth was 105% in the assay with SF-295 CNS; 100% in the assay on SF-539 CNS; 105% with UACC-257 melanoma; 106% in the assay on M14 melanoma; 107% in the assay with HCT-15 colon; 112% with HT29 colon. The growth was 73.2% with SNB-75 CNS; 102% with SNB-19 CNS; 102% in the assay with U251 CNS; 90.9% in the assay with PC-3 prostate; 94.9% with SK-MEL-5 melanoma; 93.7% in the assay with UACC-62 melanoma. Also, the growth in the assay with LOX IMVI melanoma is 88.2%; with SK-MEL-28 melanoma it was 107%.
